# Source: PubChem BioAssay (NCATS)
# Records with an inconclusive call do not appear. Unmarked numbers belong to inactive results. Active and inactive are the calls of the source. The call rests on the fitted dose curve; in most records, active means well fitted inhibition curve with a large enough effect; inconclusive means small, poorly fitted or top-dose-only effect; inactive means flat fitted curve, though single readings scatter.
# Test system: CP185
# Test: qHTS profiling for inhibitors of Plasmodium falciparum proliferation (AID 504749); further: nearly all actives have a fitted effect of over 60% in size;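 on activity, negative = inhibition: 0% = DMSO vehicle and full inhibition = artemisinin control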
# Conditions: P. falciparum in erythrocytes, SYBR Green DNA, 72 h; series mostly up to 28.7 µM; activity, negative = inhibition: at the top concentration
# How it was run: (§1)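 Three-day growth assay of blood-stage parasites in erythrocytes (0.3% parasitemia, 2.5% hematocrit) at 37 C, 5% CO2, quantified by SYBR Green DNA staining after overnight detergent lysis.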
# Potency means the concentration at half of the fitted maximal effect.
Compound,"activity, negative = inhibition",Potency
COc1c2c(cc3c1OCO3)CCN(C)C2,2.41% [at 12.8 µM],–
CN1C(=O)NC(=O)C(C)(C2=CCCCC2)C1=O (centres undefined),–,inactive
CN1C[C@H](C(=O)N[C@]2(C)O[C@@]3(O)[C@@H]4CCCN4C(=O)[C@H](Cc4ccccc4)N3C2=O)C=C2c3cccc4[nH]cc(c34)C[C@H]21,–,3.98 µM (active)
CCCCCCC(=O)CCCCCC/C=C/C[C@@H](O)[C@H](O)[C@@](N)(CO)C(=O)O,10.2%,–
CC(C)=CC1C(C(=O)OCN2C(=O)C3=C(CCCC3)C2=O)C1(C)C (centres undefined),8.89%,–
CN1C(=O)COc2c(C(=O)NC3CN4CCC3CC4)cc(Cl)cc21 (centres undefined),5.72%,–
COP(=S)(OC)Oc1ccc(SC)c(C)c1,3.34%,–
Nc1nc(N)nc(NC2CC2)n1,10.5%,–
O=C(Nc1ccc(Br)cc1)c1cc(Br)cc(Br)c1O,3.11%,–

# Test system: CP191
# Test: as above
# Conditions: P. falciparum in erythrocytes, SYBR Green DNA, 72 h; series mostly up to 28.7 µM; activity, negative = inhibition: at the top concentration
# How it was run: as §1
Compound,"activity, negative = inhibition",Potency
C[C@](O)(CS(=O)(=O)c1ccc(F)cc1)C(=O)Nc1ccc(C#N)c(C(F)(F)F)c1,4.03%,–
COP(=S)(OC)SCN1C(=O)c2ccccc2C1=O,2.47%,–
C[C@]12CC[C@@H]3c4ccc(OC(=O)N(CCCl)CCCl)cc4CC[C@H]3[C@@H]1CC[C@@H]2O,14.1%,–
O=P1(N(CCCl)CCCl)NCCCO1 (centres undefined),0.622%,–
Cc1nnc2n1-c1ccc(Cl)cc1C(c1ccccc1)=NC2,-0.216%,–
O=C1Nc2ccc(Cl)cc2C(c2ccccc2)=NC1O (centres undefined),0.712%,–
CCOC(=O)CC(SP(=S)(OC)OC)C(=O)OCC (centres undefined),-4.14%,–
CCCCCCCCCC(=O)O[C@H]1CC[C@H]2[C@@H]3CCC4=CC(=O)CC[C@@H]4[C@H]3CC[C@]12C,6.99%,–
Nc1ccccc1C(=O)O,3.86%,–
Oc1ccc(Cl)cc1,0.876%,–
Cc1ncsc1CCCl,9.72%,–
CN1C(=O)CCS(=O)(=O)C1c1ccc(Cl)cc1 (centres undefined),-1.82%,–
NCCc1ccc(O)cc1,-0.949%,–
C[C@]12CCC(=O)C=C1CC[C@@H]1[C@@H]2CC[C@]2(C)C(=O)CC[C@@H]12,-0.54%,–
Clc1ccc2c(c1)C(c1ccccc1)=NCc1nncn1-2,9.28%,–
O=C1CN=C(c2ccccc2)c2cc([N+](=O)[O-])ccc2N1,-0.314%,–
NC(=O)CS(=O)C(c1ccccc1)c1ccccc1 (centres undefined),-2.38%,–
CCC1(c2ccccc2)C(=O)N(COC)C(=O)N(COC)C1=O,-2.4%,–
Nc1ccc([As](=O)(O)O)cc1,-14.1%,–
O=c1oc2ccccc2c(O)c1Cc1c(O)c2ccccc2oc1=O,-3.71% [at 12.8 µM],–
O=C(O)CCCc1ccc(N(CCCl)CCCl)cc1,6.94%,–
COc1c2c(cc3c1OCO3)CCN(C)C2,-6.38% [at 12.8 µM],–
CN1C(=O)NC(=O)C(C)(C2=CCCCC2)C1=O (centres undefined),3.47%,–
CN1C[C@H](C(=O)N[C@]2(C)O[C@@]3(O)[C@@H]4CCCN4C(=O)[C@H](Cc4ccccc4)N3C2=O)C=C2c3cccc4[nH]cc(c34)C[C@H]21,–,1.58 µM (active)
CCCCCCC(=O)CCCCCC/C=C/C[C@@H](O)[C@H](O)[C@@](N)(CO)C(=O)O,4.62%,–
CC(C)=CC1C(C(=O)OCN2C(=O)C3=C(CCCC3)C2=O)C1(C)C (centres undefined),3.87%,–
CN1C(=O)COc2c(C(=O)NC3CN4CCC3CC4)cc(Cl)cc21 (centres undefined),2.68%,–
COP(=S)(OC)Oc1ccc(SC)c(C)c1,6.01%,–
Nc1nc(N)nc(NC2CC2)n1,-0.776%,–
O=C(Nc1ccc(Br)cc1)c1cc(Br)cc(Br)c1O,-8.08%,–

# Test system: CP192
# Test: as above
# Conditions: P. falciparum in erythrocytes, SYBR Green DNA, 72 h; series mostly up to 28.7 µM; activity, negative = inhibition: at the top concentration
# How it was run: as §1
Compound,"activity, negative = inhibition",Potency
C[C@](O)(CS(=O)(=O)c1ccc(F)cc1)C(=O)Nc1ccc(C#N)c(C(F)(F)F)c1,-9.29%,–
COP(=S)(OC)SCN1C(=O)c2ccccc2C1=O,-0.138%,–
C[C@]12CC[C@@H]3c4ccc(OC(=O)N(CCCl)CCCl)cc4CC[C@H]3[C@@H]1CC[C@@H]2O,-0.507%,–
O=P1(N(CCCl)CCCl)NCCCO1 (centres undefined),0.389%,–
Cc1nnc2n1-c1ccc(Cl)cc1C(c1ccccc1)=NC2,-7.9%,–
O=C1Nc2ccc(Cl)cc2C(c2ccccc2)=NC1O (centres undefined),5.85%,–
CCOC(=O)CC(SP(=S)(OC)OC)C(=O)OCC (centres undefined),-2.23%,–
CCCCCCCCCC(=O)O[C@H]1CC[C@H]2[C@@H]3CCC4=CC(=O)CC[C@@H]4[C@H]3CC[C@]12C,-11.5%,–
Nc1ccccc1C(=O)O,0.0675%,–
Oc1ccc(Cl)cc1,5.35%,–
Cc1ncsc1CCCl,-1.3%,–
CN1C(=O)CCS(=O)(=O)C1c1ccc(Cl)cc1 (centres undefined),-5%,–
NCCc1ccc(O)cc1,-9.43%,–
C[C@]12CCC(=O)C=C1CC[C@@H]1[C@@H]2CC[C@]2(C)C(=O)CC[C@@H]12,-0.45%,–
Clc1ccc2c(c1)C(c1ccccc1)=NCc1nncn1-2,-3.6%,–
O=C1CN=C(c2ccccc2)c2cc([N+](=O)[O-])ccc2N1,-0.0997%,–
NC(=O)CS(=O)C(c1ccccc1)c1ccccc1 (centres undefined),0.79%,–
CCC1(c2ccccc2)C(=O)N(COC)C(=O)N(COC)C1=O,-2.39%,–
Nc1ccc([As](=O)(O)O)cc1,-5.06%,–
O=c1oc2ccccc2c(O)c1Cc1c(O)c2ccccc2oc1=O,-2.18% [at 12.8 µM],–
O=C(O)CCCc1ccc(N(CCCl)CCCl)cc1,-4.05%,–
COc1c2c(cc3c1OCO3)CCN(C)C2,-0.75% [at 12.8 µM],–
CN1C(=O)NC(=O)C(C)(C2=CCCCC2)C1=O (centres undefined),–,inactive
CN1C[C@H](C(=O)N[C@]2(C)O[C@@]3(O)[C@@H]4CCCN4C(=O)[C@H](Cc4ccccc4)N3C2=O)C=C2c3cccc4[nH]cc(c34)C[C@H]21,–,8.49 µM (active)
CCCCCCC(=O)CCCCCC/C=C/C[C@@H](O)[C@H](O)[C@@](N)(CO)C(=O)O,4.75%,–
CC(C)=CC1C(C(=O)OCN2C(=O)C3=C(CCCC3)C2=O)C1(C)C (centres undefined),2.68%,–
CN1C(=O)COc2c(C(=O)NC3CN4CCC3CC4)cc(Cl)cc21 (centres undefined),-1.63%,–
COP(=S)(OC)Oc1ccc(SC)c(C)c1,-3.79%,–
Nc1nc(N)nc(NC2CC2)n1,12.4%,–
O=C(Nc1ccc(Br)cc1)c1cc(Br)cc(Br)c1O,-1.27%,–
